Compound activity from PubChem BioAssay.
The full list was thinned out, with hits kept by preference.
Pf apPOL inh – Pf-apPOL DNA polymerase inhibition. Recombinant Pf-apPOL, molecular beacon fluorescence, 1.5 h. inhibition, % at 10 µM. actives 0.25% (n = 210,000). AID 1794808
mHTT CaM bind – inhibitors of human mutant huntingtin-calmodulin interaction. P42858. actives 3.6% (n = 190,000). inhibition, % at 15 µM. AlphaScreen His-mHTT/GST-CaM binding, luminescence
Large screens that a line does not name were inactive; ! = a repeat was not active. No stated cut-off is given here; in the data, active means inhibition above about 50%; inactive means the rest.

c1csc(C2=NN3C(C2)c2ccccc2OC3c2ccsc2)c1 (stereo not drawn)	none
COc1cccc2c1OC1(CCC(C)CC1)N1N=C(c3cccs3)CC21 (stereo not drawn)	none
Cc1ccc(C(=O)CN2C(C(=O)c3ccccc3)=C(N(C)C)c3ccccc3S2(=O)=O)c(C)c1	mHTT CaM bind 55.0
COc1ccc(N2CCN3c4cc(OC)ccc4CC(C(=O)NC4CC4)C3C2)cc1 (stereo not drawn)	none
CCc1ccccc1NC(=O)c1ccccc1N(Cc1ccccc1)S(=O)(=O)c1ccccc1	none
COc1cc([N+](=O)[O-])c(OC)cc1NS(=O)(=O)c1ccccc1	none
Cc1cccc(Nc2nc(-c3c(C)nc4ncccn34)cs2)c1	mHTT CaM bind 77.0
CC1=C(C(=O)NCCCN2CCN(c3cc(C)ccc3C)CC2)C2(CCCCC2)OC1=O	none
Cc1ccccc1C1CCCN1C(=O)Cc1ccc(Cl)cc1 (stereo not drawn)	mHTT CaM bind 58
CC1CN(C2=NC(=O)/C(=C/c3cn[nH]c3-c3ccccc3)S2)CC(C)O1 (stereo not drawn)	Pf apPOL inh 66
O=C(NCc1nc2ccccc2n1CCCCOc1ccccc1Cl)c1ccco1	mHTT CaM bind 75.4
CN(CCCNC(=O)C1CCN(c2ccc(N3CCCCC3)nn2)CC1)c1ccccc1	mHTT CaM bind 54.4
CN1CCN(Cc2c(O)ccc3c2OC(=Cc2ccc4c(c2)OCO4)C3=O)CC1	none
COc1cccc(C(=O)N2CCC(c3nc(C(=O)N4CCSCC4)c(C)o3)CC2)c1	none
CCCCC1=NN(C(=O)COc2ccc(Cl)c(C)c2)C(O)(C(F)(F)F)C1 (stereo not drawn)	mHTT CaM bind 100.0
COc1ccc(C=C2Oc3cc(OCC(=O)c4ccc(OC)cc4)ccc3C2=O)cc1	none
O=C(c1cc(-c2ccccc2)nc2ccccc12)N1CCCC1	none
N#CC1=C(N)Oc2cc(O)c(C=Nc3ccc(Br)cc3)cc2C1c1ccco1 (stereo not drawn)	mHTT CaM bind 100
Cc1ccc(NC2=CC(=NS(=O)(=O)c3cccs3)c3ccccc3C2=O)c(C)c1	mHTT CaM bind 90
O=C(NCc1ccccn1)c1ccc2c(c1)OCO2	mHTT CaM bind 100
CNC(=O)c1c(-c2cccc(F)c2)noc1C	none
CC1C(=O)N(c2ccccc2Cl)CCN1C(=O)c1ccccc1 (stereo not drawn)	none
O=C(Nc1cc(Cl)ccc1Cl)c1ccc(F)cc1	none
C=CCN(CC=C)S(=O)(=O)c1ccc(C(=O)N=c2sc3cc([N+](=O)[O-])ccc3n2C)cc1	none
O=C(Nc1ccccc1[N+](=O)[O-])c1ccc(Cl)c(S(=O)(=O)Nc2ccc(Cl)cc2)c1	mHTT CaM bind 86
CC(C)CC(=O)N1CCN(c2nc(CN3CCC(C)CC3)cs2)CC1	none
CCCN1C(=O)Cc2cc(C(=O)N3CCN(c4cccc(C)c4)CC3)ccc21	none
COc1ccc([N+](=O)[O-])cc1NC(=O)c1ccccc1F	none
O=C(Nc1nnc(-c2cccs2)o1)c1cccc(N2C(=O)CCC2=O)c1	none
COc1ccccc1Oc1ccc2c(c1)C(=O)N(c1ccccc1OC)C2=O	none
NC(=O)CSc1ccc(-c2ccccn2)nn1	mHTT CaM bind 100
Cc1cccc(CNC(=O)c2nn(C)c3c2CN(C(=O)CSc2ccccc2)CC3)c1	mHTT CaM bind 66
O=C(c1ccc2c(c1)C1C=CCC1C(c1ccc(Cl)cc1)N2)N1CCOCC1 (stereo not drawn)	mHTT CaM bind 82.8
CCc1ccc(C(c2ccc(CC)o2)c2cc3c(cc2[N+](=O)[O-])OCO3)o1	mHTT CaM bind 84.0
CN1CCN(c2ccc(/C=C/c3[nH]c(=O)[nH]c(=O)c3[N+](=O)[O-])cc2[N+](=O)[O-])CC1	none
CC(C)CC(=O)N1CCCC1c1ccccc1Cl (stereo not drawn)	none
Cc1ccc(-c2nnc(C)c(N3CCC(C)CC3)n2)cc1	mHTT CaM bind 82
CN(C)CCNC(=O)NCC12CC3CC(C1)CC(c1ccccc1)(C3)C2	mHTT CaM bind 79
O=C(NCc1cccnc1)c1cc(-c2cccnc2)nc2ccccc12	none
CC1=NOC(=O)/C1=C/c1ccc(-c2ccc3c(c2)COC3=O)o1	none
O=S(=O)(c1ccc(C2Nc3c(Cl)cc(Cl)cc3C3C=CCC32)cc1)N1CCOCC1 (stereo not drawn)	none
O=C(CCC(=O)N1CC2CCCN2c2ccccc21)NCc1ccc2c(c1)OCO2 (stereo not drawn)	none
COc1ccc(N2CCN(c3cc(N4CCN(C)CC4)ccc3[N+](=O)[O-])CC2)cc1	mHTT CaM bind 54
CCNc1nc(NCC)nc(OCCNS(=O)(=O)c2cc(C)ccc2C)n1	Pf apPOL inh 89.0
CSc1cccc(NC(=O)C(=O)NCc2nc(-c3ccccc3)no2)c1	none
Cc1ccc(C)c(N2CCN(Cc3cc4c(cc3[N+](=O)[O-])OCO4)CC2)c1	none
CCC(=O)Nc1c2c(nn1-c1ccccc1C)CSC2	none
CCOC(=O)N1CCN(C2CC(=O)N(c3ccccc3OC(F)F)C2=O)CC1 (stereo not drawn)	none
COc1ccc(OCC2c3cc(OC)c(OC)cc3CCN2C(=O)c2cccc(OC)c2)cc1 (stereo not drawn)	none
CCC(CO)NCC(O)CN1c2ccccc2Sc2ccccc21 (stereo not drawn)	none
O=C(NCc1cccnc1)C1c2ccccc2C(=O)N1Cc1ccc2c(c1)OCO2 (stereo not drawn)	none
O=C(NCc1csc(C2CCN(S(=O)(=O)c3cccs3)CC2)n1)C1CC1	none
COc1ccccc1N1CCN(C(=O)C2C3CC4OC(=O)C2C4C3)CC1 (stereo not drawn)	none
O=C1CC(C(=O)N2CCc3ccccc3C2)CN1CCc1c[nH]c2ccc(Cl)cc12 (stereo not drawn)	mHTT CaM bind 65
COc1ccc(OCCNc2ccc(C(F)(F)F)cc2[N+](=O)[O-])cc1	none
COC(=O)c1ccc(NC(=O)C(=O)NCCc2c[nH]c3ccccc23)cc1	none
COc1ccc(Nc2nnc(-c3ccc(C(=O)NCCO)cc3)c3ccccc23)cc1	none
CC(CC(=O)N1CCCCC1)c1ccccc1 (stereo not drawn)	none
CCN(CC)CCNC(=O)CN1C(=O)/C(=C/c2ccc(C(F)(F)F)cc2)Sc2ccccc21	mHTT CaM bind 100.0
CCOc1ccc(NC2=CC(=NS(=O)(=O)c3ccc(OCC)cc3)c3ccccc3C2=O)cc1	mHTT CaM bind 75
Cc1nn(-c2ccc(C(=O)NCc3cccs3)cc2)c2c1C(=O)CCC2	none
COc1ccc(NC(=O)CN(c2ccc(C)cc2C)S(C)(=O)=O)cc1OC	none
Clc1ccc(C2=NN3C(C2)c2ccccc2OC3c2ccco2)cc1 (stereo not drawn)	mHTT CaM bind 87
COc1ccc(-c2nnc(Nc3ccc(CC(N)=O)cc3)c3ccccc23)cc1	none
CCSc1nnc(NC(=O)CSc2nnnn2-c2ccccc2CC)s1	none
O=C1C2CC=C(Cl)CC2C(=O)N1CNc1ccccc1 (stereo not drawn)	none
COc1cccc(NC(=O)CSc2nc3c(c(=O)n2Cc2ccccc2)SC(C)C3)c1 (stereo not drawn)	none
O=C(Nc1ccc(Br)cc1F)C1c2ccccc2Oc2ccccc21	none
O=C(c1cccc(Br)c1)N1CCC(n2c(-c3ccco3)nc3cccnc32)C1 (stereo not drawn)	mHTT CaM bind 87.0
O=C(Nc1ccc(F)cc1F)N1CCC2(CC1)Nc1cc(F)ccc1-n1cccc12	none
CCc1ccc(C2C(C#N)=C(N)N(c3ccc(F)cc3)C3=C2C(=O)CCC3)s1 (stereo not drawn)	none
COc1ccccc1CC(=O)N1CCCC1c1c(C)noc1C (stereo not drawn)	none
COc1ccc(CCC(=O)NCC2(CO)CC2)cc1	none
CCC(=O)N1CCc2ccccc2C1C(=O)NCc1cccc(F)c1 (stereo not drawn)	none
N#CC(C#N)=C(SCc1c(F)cccc1Cl)SCc1c(F)cccc1Cl	Pf apPOL inh 72.0! (no result: mHTT CaM bind)
